Assay results from PMC4336329 (PLoS ONE, 2015).
Out of some 310,000 compounds screened, about 2,200 (0.71%) showed an effect of 50% or more. The effect is printed as a negative number. This excerpt belongs to a sample that is enriched for strong results.

target: human ether-à-go-go-related gene (hERG) potassium channel (human, UniProt Q12809); test: primary screen, population patch clamp on CHO cells stably expressing hERG; higher = less effect of the substance
Sequence (Q12809 whole entry, looked up): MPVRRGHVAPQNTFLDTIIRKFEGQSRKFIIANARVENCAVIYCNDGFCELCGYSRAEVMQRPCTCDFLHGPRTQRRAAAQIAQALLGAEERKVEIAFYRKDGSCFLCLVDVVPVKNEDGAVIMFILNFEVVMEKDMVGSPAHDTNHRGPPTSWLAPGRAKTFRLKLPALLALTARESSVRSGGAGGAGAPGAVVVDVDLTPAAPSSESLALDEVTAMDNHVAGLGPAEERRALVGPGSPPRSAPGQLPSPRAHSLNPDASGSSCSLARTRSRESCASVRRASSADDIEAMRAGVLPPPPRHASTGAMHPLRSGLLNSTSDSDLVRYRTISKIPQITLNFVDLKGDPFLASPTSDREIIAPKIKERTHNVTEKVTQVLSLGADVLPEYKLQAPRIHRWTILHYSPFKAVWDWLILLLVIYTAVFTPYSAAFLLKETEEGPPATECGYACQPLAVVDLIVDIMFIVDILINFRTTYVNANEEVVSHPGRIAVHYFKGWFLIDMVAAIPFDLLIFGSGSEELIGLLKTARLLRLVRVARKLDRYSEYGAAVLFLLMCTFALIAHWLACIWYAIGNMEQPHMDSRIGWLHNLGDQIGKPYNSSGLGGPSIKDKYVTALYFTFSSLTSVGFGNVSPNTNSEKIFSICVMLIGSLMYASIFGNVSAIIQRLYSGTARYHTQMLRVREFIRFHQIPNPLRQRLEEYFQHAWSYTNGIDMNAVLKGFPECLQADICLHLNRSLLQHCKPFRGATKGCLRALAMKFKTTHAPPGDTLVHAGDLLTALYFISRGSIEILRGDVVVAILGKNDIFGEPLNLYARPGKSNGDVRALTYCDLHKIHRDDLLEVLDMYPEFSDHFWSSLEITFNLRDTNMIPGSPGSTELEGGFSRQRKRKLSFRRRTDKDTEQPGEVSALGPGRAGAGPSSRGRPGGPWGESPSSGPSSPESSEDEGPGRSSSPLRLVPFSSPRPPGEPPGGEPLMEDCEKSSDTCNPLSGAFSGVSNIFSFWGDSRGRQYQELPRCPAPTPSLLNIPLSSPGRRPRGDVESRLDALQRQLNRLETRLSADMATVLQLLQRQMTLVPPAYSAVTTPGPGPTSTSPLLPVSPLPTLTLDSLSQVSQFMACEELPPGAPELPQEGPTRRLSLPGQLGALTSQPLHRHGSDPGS

Row | Compound | hERG current change (%, negative = inhibition) at 1uM [%]
1 | Cc1ccc(S(=O)(=O)N2CCN(C(=O)CN3CCCSc4ccccc43)CC2)cc1 | 3.85
2 | CC1CCC(C(C)C)C(OC(=O)Cn2c(COc3ccccc3)[n+](C)c3ccccc32)C1.[Cl-] (stereo not shown) | -54
3 | COc1ccc(N2CCN(C(=O)c3ccccc3)CC2)c([N+](=O)[O-])c1 | -33.8
4 | COc1ccc(-n2c(-c3ccc(Br)cc3)c[n+]3c2CCC3)cc1.[Br-] | -21
5 | CN1CCC(N(C)CC(O)c2ccccc2)CC1.O=C(O)C(=O)O (stereo not shown) | 1.81
6 | O=C1CCN(CCc2ccccc2)CCN1[C@H](CSc1ccccc1)c1ccccc1 | -72.2
7 | O=C(Cc1ccccc1)N1CCC2(CC1)NCCc1[nH]cnc12 | 20.4
8 | CCCCNC(=O)N1CCCN(c2ccc(C#N)cn2)CC1 | -11.6
9 | CN1CCN(CCCN(Cc2ccco2)C(=S)Nc2ccc(Cl)cc2)CC1 | -53.8
10 | O=C(/C=C/c1c(Cl)cccc1Cl)N1CCN(c2ncccn2)CC1 | -53
11 | Cc1cccc(OCc2n(CC(=O)OC3CC(C)CCC3C(C)C)c3ccccc3[n+]2C)c1.[Cl-] (stereo not shown) | -12.2
12 | Cc1ccc(C(=O)N/C(=C/c2ccc(C(C)C)cc2)C(=O)NCCCN2CCOCC2)cc1 | -22
13 | CC(C)(C)c1ccc(/C=N/OCC(=O)NCc2ccc(F)cc2)cc1 | 11.5
14 | O=C(CN1CCCc2ccccc21)NCc1ccc2c(c1)OCO2 | 9.15
15 | O=C(N/N=C\c1cccnc1)c1cc(-c2ccc(Cl)s2)[nH]n1 | 8.22
16 | CCN1CCN(c2ccc(S(=O)(=O)N3CCCCC3)cc2NC(=O)/C=C/c2ccc([N+](=O)[O-])cc2)CC1 | 6.53
17 | O=Cc1cn(CC(=O)Nc2ccccc2)c2ccccc12 | 6.4
18 | Cc1cc(Cl)ccc1OCC(O)CNCCc1ccc(S(N)(=O)=O)cc1 (stereo not shown) | -58.2
19 | Cc1c(NC(=O)c2cccc(-c3cc4ccccc4oc3=O)c2)cccc1-c1nc2ncccc2o1 | 12.7
20 | COc1ccccc1/C=C/CN1CCC(n2nccc2NC(=O)C2CC2)CC1 | -37.8
21 | CC(=O)Nc1cccc(NC(=O)CSc2nnc3ccc(-c4cccnc4)nn23)c1 | 13.1
22 | C=CCN1N=C(c2ccc(Cl)s2)CSC1=O | 22.3

Row | Compound | hERG current change (%, negative = inhibition) at 1uM [%]
23 | Cc1cc(C)n2nc(-c3cnn(C)c3C(F)(F)F)cc2n1 | 1.96
24 | O=C(CCN1CCN(CC(=O)Nc2ccccc2F)CC1)Nc1ccccc1F | -38.4
25 | c1ccc2c(c1)nc(NCc1ccc3c(c1)OCO3)n2CCN1CCOCC1 | -40.7
26 | Cc1sc2ncn(CC(=O)N3CCC(C(N)=O)CC3)c(=O)c2c1S(=O)(=O)N1CCOCC1 | 10.1
27 | Cc1cccc(C)c1NC(=O)c1c[nH]c2ccccc12 | 11.7
28 | CC1(C)CC2(CC(c3ccccc3)Oc3cc(O)ccc32)NC(=S)N1 (stereo not shown) | 6.06
29 | COc1ccc(-n2c(SCC(=O)NCC3CCCO3)nc3n[nH]c(C)c3c2=N)cc1 (stereo not shown) | 7.29
30 | CC(OC(=O)c1cccc(-n2cnnn2)c1)c1nc2ccccc2c(=O)[nH]1 (stereo not shown) | 7.2
31 | CCOC(=O)c1cc2c(=O)n3ccccc3nc2n(CCCOC)c1=NC(=O)c1cccnc1 | -18.4
32 | Cc1cc(OCC(=O)NCCCN2CCCC2=O)c2c(C)cc(=O)oc2c1 | 19
33 | CCOC(=O)c1cccc(Nc2ncnc3ccc(C)cc23)c1 | -3.73
34 | CCC(=O)/C=C1/Sc2ccccc2N1CC | 10.1
35 | COc1ccc2c(c1)[nH]c1c(=O)n(CC3CCCO3)cnc12 (stereo not shown) | 14.6
36 | C=CCN(CC=C)C(=O)C1CCN(S(=O)(=O)c2ccc(-n3cnnn3)cc2)CC1 | -13.1
37 | Cc1ccc(CSCCNS(C)(=O)=O)cc1 | 10.9
38 | CSc1ccc(C(=O)C2CCCN(Cc3cnc(SC)nc3)C2)cc1 (stereo not shown) | -33.7
39 | CCOC(=O)N1CCN(CCC(=O)Nc2ccc(OC)cc2OC)CC1 | 3.55
40 | COc1ccc(-n2nnnc2SCC(=O)Nc2ccccc2N2CCOCC2)cc1 | -6.62
41 | Br.O=C(CN1C2=NCCN2c2ccccc21)c1ccc2c(c1)OCO2 | -42.1
42 | CC(C)=CCCC(C)CN1CCC(n2nccc2NC(=O)C2CCCC2)CC1 (stereo not shown) | -50.3
43 | COc1ccc(-n2cc(CNC3CCOCC3)c(-c3cccc(F)c3)n2)cc1 | -1.28
44 | CCOc1cc(N2CCOCC2)c(OCC)cc1NC(=O)Cn1nc(C)c([N+](=O)[O-])c1C | 6.15

Row | Compound | hERG current change (%, negative = inhibition) at 1uM [%]
45 | CCCN(CCC)C(=O)c1oc2ccccc2c1NC(=O)Cc1cccc(OC)c1 | 19.2
46 | Cc1ccc(OCC(O)CNCc2ccc(F)cc2)cc1 (stereo not shown) | -14.2
47 | O=C(NCC(=O)N(c1ccccc1)C(C(=O)NCC1CCCO1)c1ccccc1)c1ccco1 (stereo not shown) | 13.9
48 | c1ccc(CNc2c3ccccc3nc3ccccc23)cc1 | -74.5
49 | COc1cc(CNCCc2ccc(S(N)(=O)=O)cc2)ccc1OCc1ccc(Cl)cc1.Cl | -1.77
50 | CCOc1ccc(C(=O)NC(=S)Nc2ccccc2N2CCCCC2)cc1[N+](=O)[O-] | 8.22
51 | COc1ccc(CN2CCC(CO)(Cc3ccccc3)CC2)cc1Cn1cccn1 | -55.9
52 | Cl.Oc1ccc(Nc2nc(N3CCCC3)c3ccccc3n2)cc1 | -62.7
53 | COc1ccccc1Nc1nc(N)nc(CN2CCC(Cc3ccccc3)CC2)n1 | -95.7
54 | c1ccc(CSc2nnc(-c3ccco3)n2Cc2ccccc2)cc1 | -6.43
55 | CC(OC(=O)C1CCCCC1)C(=O)Nc1ccc(S(N)(=O)=O)cc1 (stereo not shown) | 9.37
56 | CCOC(=O)C1(CCOc2ccccc2)CCN(Cc2ccc(C)o2)CC1 | -32.8
57 | CC1CCCCC1NC(=O)CCn1c(=O)sc2ccccc21 (stereo not shown) | 18
58 | Cc1ccc(OCCN2CCCC2)cc1.O=C(O)C(=O)O | 7.22
59 | COc1ccc(NC(=O)[C@@H](NC(=O)N2C[C@H]3C[C@@H](C2)c2cccc(=O)n2C3)C(C)C)cc1 | 8.5
60 | O=C(COc1ccccc1Cl)N1CCN(c2ccc([N+](=O)[O-])c(N3CCCCC3)c2)CC1 | 0.717
61 | CC(=O)c1cccc(Nc2cc(C)nc3c(C)cccc23)c1.Cl | -16.9
62 | O=C(c1ccccc1)N1CCN(C(=O)c2ccc([N+](=O)[O-])cc2)CC1 | -4.32
63 | Cc1ccc(C(=O)Nc2cnc3ccccc3c2)cc1 | 6.66
64 | Cc1nnsc1C(=O)N1CCCC(C(=O)c2ccc(C(F)(F)F)cc2)C1 (stereo not shown) | 3.88
65 | O=C(Nc1ccc(OC(F)(F)F)cc1)C1CCCN(S(=O)(=O)c2cccnc2)C1 (stereo not shown) | -4.09
66 | Cc1ccc(C(=O)N2NC(c3ccc(F)cc3)C3C(=O)N(c4ccc(C)c(C)c4)C(=O)C32)cc1 (stereo not shown) | 10.6

Row | Compound | hERG current change (%, negative = inhibition) at 1uM [%]
67 | Cc1ccc2c(c1)Oc1ccc(NC(=O)CCCl)cc1C(=O)N2 | 3.94
68 | Cc1cc2[nH]c3c(c[n+](C)c4ccccc34)c2cc1C.[I-] | -75.9
69 | CCN1C(=O)C(CC(=O)Nc2ccc(Cl)cc2)N(NC(=O)c2ccncc2)C1=S (stereo not shown) | 12.2
70 | CCCCn1c(=O)c(C(=O)c2ccccc2)nc2ccccc21 | 5.56
71 | COc1ccc(/C=C(/NC(=O)c2ccccc2)C(=O)NCc2ccncc2)cc1 | -12.6
72 | COc1ccc(O)c(CN2CCC(n3nccc3NC(=O)c3ccccc3Cl)CC2)c1 | -15.4
73 | COc1ccc(C)cc1NC(=O)CCN1CCN(c2ccccc2)CC1 | 3.12
74 | O=C1CC(N2CCN(C/C=C/c3ccccc3)CC2)C(=O)N1Cc1ccc(N2CCCC2=O)cc1 (stereo not shown) | -13
75 | CCOC(=O)c1[nH]ncc1CN1CCCC(C(=O)c2cc(Cl)ccc2OC)C1 (stereo not shown) | -29.9
76 | O=C(c1ccc(Cl)cc1)C1CCCN(Cc2ccc3nonc3c2)C1 (stereo not shown) | 0.831
77 | CC1CN(C(=S)Nc2cccc(Cl)c2Cl)CC(C)O1 (stereo not shown) | 2.73
78 | Cc1nc2ncnn2c(C)c1CCC(=O)N1CCc2ccccc21 | -66.3
79 | N/C(Cc1ccc([N+](=O)[O-])cc1)=N\OC(=O)c1ccc(Br)cc1 | -3.44
80 | CC(Cc1ccccc1Sc1ccc(O)cc1)N(C)C.CCO.Cl (stereo not shown) | -73.1
81 | Cc1nn(C)c(=O)c(N)c1-c1cc(-c2ccc(Cl)c(Cl)c2)n[nH]1 | 12.9
82 | N=c1c(S(=O)(=O)c2ccccc2)cc2c(=O)n3ccccc3nc2n1Cc1ccco1 | 18.6
83 | Cc1c(Cl)cccc1NC(=S)NNc1ncc(C(F)(F)F)cc1Cl | 4.45
84 | COc1cc(C(=O)N2CCN(CCCc3ccccc3)CC2)cc(OC)c1OC | 3.21
85 | COc1ccc(CCNC(=O)C2CCN(Cc3nc(-c4ccccc4C)oc3C)CC2)cc1OC | -59.9
86 | OCC1(CCc2ccccc2)CCN(Cc2c(F)ccc(F)c2F)CC1 | 7.97
87 | Cc1[nH]n(-c2ccc([N+](=O)[O-])cc2)c(=O)c1C=NCCN1CCN(C(=O)c2ccc(F)cc2)CC1 | -81.7
88 | Cc1c(NC(=O)c2ccc(S(=O)(=O)N3CCOCC3)cc2)cccc1[N+](=O)[O-] | 7.56
